KB-3-1 cytotox: KB-3-1 parental cell cytotoxicity; 400,000 compounds, 1.4% hits; KB-3-1 viability, CellTiter-Glo ATP luminescence, 72 h; AID 1347075; Potency, µM (top dose mostly 46.1 µM), hits mostly cytotoxic; note: nearly all actives have a fitted effect of over 60% in size
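KB-3-1 parental drug-naive adenocarcinoma cells in DMEM/10% FBS, incubated 72 h at 37 C with pin-transferred compounds across a concentration series. Viability by CellTiter-Glo luminescence; concentration-response curves fitted after normalization.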
HT1080-NT tox: kills 2HG-producing HT-1080-NT fibrosarcoma cells; HT-1080-NT fibrosarcoma viability, CellTiter-Glo ATP luminescence, 48 h; Potency, µM (top dose mostly 46.1 µM), for inactives: at the highest dose activity, negative = less viability, actives largely listed as cytotoxic; 360,000 compounds, 1.6% hits;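 note: NT is the 2HG producing partner of a matched IDH1 knockdown line; 0% = DMSO-treated cells and -100% = media-only wells without cells; nearly all actives have a fitted effect of over 55% in size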
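Toxicity toward the 2HG-producing NT line was scored as %Activity, normalised to DMSO and no-cell wells, from CellTiter-Glo luminescence after 48 hours' treatment.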
TDP1 cell CPT: DT40-hTDP1 cell growth loss with CPT; chicken DT40 Tdp1-/-;hTDP1 cells + 20 nM CPT, ATP luminescence, 48 h; Potency, µM (series often up to 46.2 µM), for the others: at the top dose activity change, negative = growth inhibition, hits mostly inhibitors; 420,000 compounds, 12% hits; AID 686979; note: nearly all actives have a fitted effect of over 55% in size
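Cell growth measured by CellTiter-Glo luminescence after a minimum 48 h, 37 C compound exposure with 20 nM CPT in Tdp1-knockout DT40 cells stably expressing hTDP1, seeded 400/well; qHTS titration format.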
HT1080 IDH1KD tx: HT-1080 IDH1 knockdown cell toxicity (counter line); Potency, µM (doses to about 46.1 µM), for inactives: top-dose activity, negative = toxicity, actives largely listed as cytotoxic; 360,000 compounds, 2% hits; HT-1080 IDH1 knockdown viability, ATP luminescence, 48 h;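 note: 0% = DMSO wells and -100% = cell-free medium wells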
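Using the IDH1-knockdown HT-1080 line run in the same batch and compound series as the NT line, viability after 48 h at 37 °C was determined by CellTiter-Glo luminescence and expressed as % activity.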
DT40 TDP1 no CPT: qHTS for Inhibitors of human tyrosyl-DNA phosphodiesterase 1 (TDP1): qHTS in cells in absence of CPT; DT40 Tdp1-/- hTDP1 cells, no CPT, ATP luminescence, 48 h; Potency, µM (top dose mostly 46.2 µM), for inactives: top-dose activity change, negative = growth inhibition, usual class: inhibitors; 420,000 compounds, 15% hits; AID 686978, 2013; note: nearly all actives have a fitted effect of over 55% in size
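A cellular qHTS used chicken DT40 cells lacking endogenous Tdp1 but carrying stably transfected human TDP1. Compounds were applied without camptothecin, and cell growth kinetics were judged by ATP-dependent luminescence after ≥48 hr.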
KB-V1 MDR tox: KB-V1 MDR subline cytotoxicity; KB-V1 MDR cells viability, CellTiter-Glo, 72 h; Potency, µM (top dose mostly 46.1 µM), actives largely listed as cytotoxic; 400,000 compounds, 3.4% hits; note: nearly all actives have a fitted effect of over 60% in size
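KB-V1 cells (P-gp-expressing MDR subline of KB-3-1) in phenol-red-free DMEM with 10% FBS were exposed to library compounds over a concentration series for 72 h at 37 degrees C. Viability read by CellTiter-Glo luminescence; concentration-effect curves fitted after normalization.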
An asterisk follows results filed as active; i = inactive; ? = inconclusive; · = no result given. This is a sample that favours compounds with a hit; in the whole collection about 19% have one here. Calls come from the whole dose curve; as a rule, active = well fitted curve in the direction sought with a large enough effect; inconclusive = small, poorly fitted or top-dose-only effect, or another doubt; inactive = no such curve, though single readings can be large; an effect the other way counts as inactive or inconclusive. Unless noted, % is set by controls: 0 for no effect and ±100 for the full control effect; potency is the fitted concentration of half-maximal effect.

SMILES	KB-3-1 cytotox	HT1080-NT tox	TDP1 cell CPT	HT1080 IDH1KD tx	DT40 TDP1 no CPT	KB-V1 MDR tox
CC1(C)COC(/C=C/c2ccc([N+](=O)[O-])cc2)=N1	?	?	?	23µM*	16µM*	21µM*
COc1ccc(CNc2ccc3cc(S(=O)(=O)N4CCCCC4)ccc3n2)cc1	?	·	?	·	18µM*	i
COc1cc(CN2C[C@@H](CO)O[C@@H](n3cnc4c(N5CCOCC5)ncnc43)C2)cc(OC)c1OC	i	16%	-1%	10%	-12%	i
COc1ccccc1CNc1nc(NCC2CC2)nc2ccsc12	?	?	10µM*	15µM*	21µM*	i
COC(=O)/C(=C\Nc1ccc(Cl)cc1Cl)NC(=O)c1ccc(OC)cc1	5.8µM*	3.3µM*	3.7µM*	1.6µM*	4.1µM*	4.1µM*
NS(=O)(=O)c1ccc(CCNC(=O)CSc2nc3ccsc3c(=O)n2Cc2ccccn2)cc1	i	17%	-4%	16%	-27%	i
CC1CCN(c2nc3c(c(=O)n(C)c(=O)n3C)n2CCSc2ncccn2)CC1	i	3%	?	11%	?	i
CC1=C(C(=O)Nc2ccc([N+](=O)[O-])cc2)C(c2cccc(C(F)(F)F)c2)NC(=S)N1c1ccccc1 (configuration not stated)	?	?	13µM*	?	16µM*	?
CN1CCc2c(sc(NC(=O)C3CCCCC3)c2C(N)=O)C1	i	-3%	16%	-2%	1%	i
CCOC(=O)c1scc(-c2ccccc2)c1S(=O)(=O)Nc1ccc(N(C)C)cc1	i	·	?	·	?	i
Cc1ccc2c(c1)N(CCC(=O)NCCCN1CCCC1)C(=O)C(C)O2 (configuration not stated)	i	5%	-1%	15%	1%	i
Cc1cccc(C(=O)NNc2ncnc3c2cnn3-c2ccc(C)cc2C)c1	i	·	23µM*	·	?	i
Cc1nc2ccc([N+](=O)[O-])cc2c(=O)n1Cc1ccc(F)cc1	i	-2%	?	-25%	?	i
C/C(=N\OC(=O)c1ccc(Cl)cc1)c1sc(-c2ccccc2)nc1C	i	3%	?	15%	?	i
C[C@H]1CCCCO[C@H](CN(C)Cc2ccc(C(=O)O)cc2)[C@@H](C)CN([C@@H](C)CO)C(=O)c2cc(NS(=O)(=O)c3cn(C)cn3)ccc2O1	i	3%	11%	4%	?	i
Cc1ccccc1/C(=N\S(=O)(=O)c1ccc(Br)cc1)Nc1ccccc1	i	-18%	?	-14%	15µM*	?
Cc1ccc(-c2cnc(C(O)c3ccc(Cl)c(F)c3)[nH]2)cc1 (configuration not stated)	i	-5%	?	-16%	?	i
COc1ccc(OCC(=O)Nc2ccccc2N2CCCCC2)cc1	?	3.3µM*	1.6µM*	4.1µM*	1.6µM*	i
COc1ccc2c(C)nc(Nc3nc(C)cc(C)n3)nc2c1	i	0.45µM*	2.9µM*	0.89µM*	3.3µM*	?
CN(C)S(=O)(=O)c1ccc(N2CCN(S(=O)(=O)c3ccc(F)cc3)CC2)c(Cl)c1	?	10µM*	18µM*	7.1µM*	18µM*	5.8µM*
CCn1c(SCC(=O)Nc2ccc(OC)cc2)nc2c(c1=O)SCC2	i	-3%	2%	12%	?	?
CC(C)CN(CC(C)C)c1nc(-c2ccc(Cl)cc2)nc2ccccc12	i	·	·	·	·	i
CCOc1ccc(C2/C(=C(\O)c3ccc4c(c3)OCCO4)C(=O)C(=O)N2Cc2cccnc2)cc1OCC (configuration not stated)	i	3%	18%	-2%	1%	?
COc1nnc(-c2ccc(N3CCCCC3)c(NC(=O)c3ccc(C)cc3)c2)c2ccccc12	i	·	-29%	·	-14%	i
Cc1[nH]c2ccccc2c1C(=O)COC(=O)c1cccc(S(=O)(=O)N2CCCCC2)c1	i	-2%	18µM*	3%	?	?
SMILES	KB-3-1 cytotox	HT1080-NT tox	TDP1 cell CPT	HT1080 IDH1KD tx	DT40 TDP1 no CPT	KB-V1 MDR tox
Cc1ccccc1NC(=O)CCN1CCN(C/C=C/c2ccccc2)CC1	i	-2%	21µM*	-1%	?	?
COc1ccc(C(CNC(=O)c2oc3ccccc3c2C)N2CCCC2)cc1 (configuration not stated)	i	-14%	21µM*	-12%	?	?
C=C1C(=C/C=C2\CCC[C@]3(C)[C@@H]([C@H](C)/C=C/[C@@H](O)C4CC4)CC[C@@H]23)C[C@@H](O)C[C@@H]1O	·	·	24µM*	·	27µM*	·
COc1ccc(NC(=O)c2c(NCc3cccs3)sc3c2CCCCC3)cc1	i	·	9.2µM*	·	9.2µM*	i
COc1ccc(C)cc1NC(=O)Nc1cccc(-c2noc(C)n2)c1	i	·	?	·	?	?
COCCn1c(=NC(=O)CSCC(=O)N2CCOCC2)sc2ccccc21	i	4%	-6%	20%	-7%	?
C=CCn1cc(/C=C/c2cc[n+](C)cc2)c2ccccc21	4.1µM*	?	0.73µM*	?	0.58µM*	i
CCCCn1c(=N)n(CC(O)c2ccccc2)c2ccccc21 (configuration not stated)	?	-19%	15µM*	-11%	23µM*	?
O=C(NCCc1ccccc1)c1c2c(nc3ccccc13)C(=O)N(C1CCCCC1)C2	i	·	12µM*	·	18µM*	i
O=C(Nc1cc(F)ccc1F)c1ccc(-n2cncn2)c([N+](=O)[O-])c1	i	1%	-22%	16%	-2%	i
COc1ccc(OC)c(N2C(=O)CC(Cc3ccc(Cl)cc3)C2=O)c1 (configuration not stated)	i	2%	-9%	-1%	-24%	i
Cn1c(=O)n(Cc2ccccc2Cl)c(=O)c2c1nc1n2CCN1c1ccccc1	·	·	-7%	·	-28%	·

From PubChem
